Measured values reported in the supplement of paper PMC9262897, “Low-cost anti-mycobacterial drug discovery using engineered E. coli” (Nature Communications, 2022).
Structures can show the parent of a compound that is named as a salt. ± gives the standard deviation of the averaged measurements.

Assays:
Assay in all cases: growth (OD600 after 10 h); higher = more growth (less inhibition)
[1] = test system: E. coli TESEC Alr+ wild-type control; conditions: compound 0.1 mM; raw OD600 reference: median of DMSO wells 0.241, cell-free background 0.041
Procedure: (§1)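 TESEC Mtb Alr E. coli, or the Alr+ wild-type control, in 384-well plates with Prestwick library compounds at 0.1 mM and 1% DMSO, across arabinose induction levels of 1E3 to 1E7 nM. Growth is read as OD600 after 10 h at 37 °C in triplicate biological replicates.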

[2] = test system: E. coli TESEC Mtb Alr; conditions: compound 0.1 mM
Procedure: as §1

[3] = test system: E. coli TESEC Mtb Asd; conditions: compound 0.1 mM
Procedure: (§2)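 TESEC E. coli strains in which the native enzyme is deleted and replaced by arabinose-inducible Mtb Asd, DapB, CysH or TrpD, each grown in its selective medium. Strains were screened against the Prestwick library at 0.1 mM and 1% DMSO in 384-well format at low and high arabinose induction. Growth is read as OD600 after 10 h in triplicate.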

[4] = test system: E. coli TESEC Mtb DapB; conditions: compound 0.1 mM
Procedure: as §2

[5] = test system: E. coli TESEC Alr+ wild-type control; conditions: compound 0.1 mM; raw OD600 reference: median of DMSO wells 0.49, cell-free background 0.052
Procedure: (§3)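 TESEC Mtb Alr E. coli (ΔaraC ΔtolC ΔentC Δalr ΔdadX, arabinose-inducible Mtb Alr) or the Alr+ wild-type control strain, grown in defined M9-fructose medium without D-alanine in 96-well plates with Prestwick library compounds at 0.1 mM and 1% DMSO. Low Alr induction is 0.1 µM arabinose and high induction is 10 mM arabinose.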

[6] = test system: E. coli TESEC Mtb Alr; conditions: compound 0.1 mM; remark: listed apart in the source
Procedure: as §3

[7] = arabinose 1000 nM, raw OD600 reference: median of DMSO wells 0.294, cell-free background 0.041
[8] = arabinose 10000 nM, raw OD600 reference: median of DMSO wells 0.264, cell-free background 0.041
[9] = arabinose 100000 nM, raw OD600 reference: median of DMSO wells 0.201, cell-free background 0.041
[10] = arabinose 1000000 nM, raw OD600 reference: median of DMSO wells 0.193, cell-free background 0.041
[11] = arabinose 10000000 nM, raw OD600 reference: median of DMSO wells 0.146, cell-free background 0.041
[12] = arabinose induction (level): High, raw OD600 reference: median of DMSO wells 0.331, cell-free background 0.041
[13] = arabinose induction (level): Low, raw OD600 reference: median of DMSO wells 0.417, cell-free background 0.041
[14] = arabinose induction (level): High, raw OD600 reference: median of DMSO wells […], cell-free background 0.041
[15] = arabinose induction (level): Low, raw OD600 reference: median of DMSO wells 0.227, cell-free background 0.041
[16] = arabinose 100 nM, raw OD600 reference: median of DMSO wells 0.413, cell-free background 0.052
[17] = arabinose 10000000 nM, raw OD600 reference: median of DMSO wells […], cell-free background 0.052

SMILES | growth [1] | growth [2, 7] | growth [2, 8] | growth [2, 9] | growth [2, 10] | growth [2, 11] | growth [3, 12] | growth [3, 13] | growth [4, 14] | growth [4, 15] | growth [5] | growth [6, 16] | growth [6, 17]
CN1CCN(CCCN2c3ccccc3Sc3ccc(Cl)cc32)CC1 [Prochlorperazine dimaleate] | 0.04087 ± 0.00015 | 0.041 ± 0.00045 | 0.03943 ± 0.00025 | 0.0418 ± 0.00082 | 0.0404 ± 0.0023 | 0.0433 ± 0.00072 | 0.059 ± 0.0069 | 0.166 ± 0.025 | 0.156 ± 0.021 | 0.139 ± 0.0076 | 0.04753 ± 0.00025 | 0.287 ± 0.21 | 0.0531 ± 0.0013
CC(C)n1c(/C=C/C(O)CC(O)CC(=O)O)c(-c2ccc(F)cc2)c2ccccc21 (stereo not drawn) [Fluvastatin sodium salt] | 0.165 ± 0.0024 | 0.247 ± 0.017 | 0.192 ± 0.0063 | 0.187 ± 0.015 | 0.0938 ± 0.0088 | 0.157 ± 0.0043 | 0.216 ± 0.066 | 0.32 ± 0.052 | 0.17 ± 0.0096 | 0.199 ± 0.02 | 0.401 ± 0.012 | 0.394 ± 0.03 | 0.235 ± 0.0099
COCC(=O)Nc1c(I)c(C(=O)NCC(O)CO)c(I)c(C(=O)N(C)CC(O)CO)c1I (stereo not drawn) [Iopromide] | 0.259 ± 0.016 | 0.329 ± 0.021 | 0.289 ± 0.014 | 0.237 ± 0.0091 | 0.188 ± 0.0057 | 0.156 ± 0.013 | 0.491 ± 0.0086 | 0.464 ± 0.028 | 0.213 ± 0.022 | 0.257 ± 0.043 | 0.464 ± 0.037 | 0.401 ± 0.019 | 0.349 ± 0.018
Cc1oncc1C(=O)Nc1ccc(C(F)(F)F)cc1 [Leflunomide] | 0.139 ± 0.0056 | 0.149 ± 0.0026 | 0.1904 ± 0.0019 | 0.138 ± 0.0062 | 0.106 ± 0.0035 | 0.096 ± 0.00046 | 0.381 ± 0.085 | 0.327 ± 0.018 | 0.226 ± 0.028 | 0.255 ± 0.034 | 0.3131 ± 0.0014 | 0.364 ± 0.021 | 0.158 ± 0.027
Clc1ccc(CCC(Cn2ccnc2)Sc2c(Cl)cccc2Cl)cc1 (stereo not drawn) [Butoconazole nitrate] | 0.0548 ± 0.0082 | 0.0578 ± 0.0014 | 0.066 ± 0.0018 | 0.0622 ± 0.00087 | 0.0664 ± 0.00089 | 0.0514 ± 0.0014 | 0.0629 ± 0.00052 | 0.0669 ± 0.0063 | 0.0705 ± 0.0052 | 0.0712 ± 0.0093 | 0.0876 ± 0.003 | 0.1 ± 0.057 | 0.115 ± 0.013
CNC(C)CCC=C(C)C (stereo not drawn) [Isometheptene mucate] | 0.259 ± 0.012 | 0.314 ± 0.0099 | 0.266 ± 0.011 | 0.21 ± 0.025 | 0.177 ± 0.0051 | 0.1478 ± 0.0012 | 0.228 ± 0.035 | 0.397 ± 0.096 | 0.22 ± 0.0027 | 0.246 ± 0.018 | 0.51 ± 0.055 | 0.405 ± 0.017 | 0.314 ± 0.02
